Data from PubChem BioAssay (NCATS).
Several values for one entry are separate records, joined by “and”; a condition that tells them apart may be missing. Equal entries are not always repeated. Records with an inconclusive call do not appear. Entries that show only a call come without a potency. Activity calls are given as the source filed them. Unless noted, the call rests on the fitted dose curve; in most records, active means well fitted curve in the direction sought with a large enough effect; inconclusive means small, poorly fitted or top-dose-only effect, or another doubt; inactive means no such curve, though single readings can be large; an effect the other way counts as inactive or inconclusive.

What was measured:
[1] = Cell Viability - N2a (AID 540); conditions: N2a mouse neuroblastoma cell viability; activity change, negative = cytotoxicity: at 92.2 µM (top of the series); further: nearly all actives have a fitted effect of over 45% in size
Procedure, shortened: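 Mouse neuroblastoma N2a cells, 1500/well, exposed to compounds 40 h at 37 °C in complete medium. Viability measured as cellular ATP by CellTiter-Glo luminescence; AC50 from Hill fits of concentration-response.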

[2] = Cell Viability - H-4-II-E (AID 543); further: nearly all actives have a fitted effect of over 35% in size; further: potency means the concentration at half of the fitted maximal effect
Procedure, shortened: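 Rat hepatoma H-4-II-E cells, 1500 per well, treated 40 h at 37 °C in complete medium. Cellular ATP read by CellTiter-Glo luminescence; AC50 from Hill fits of concentration-response.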

[3] = Cellular Toxicity (caspase-3) Mesangial (AID 660);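 further: combined caspase 3 and 7 activity read by Caspase-Glo luminescence; cells exposed to compound for 16 h before the caspase read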
Procedure, shortened: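 Human renal glomerular mesangial cells, 1000/well, 5 h at 37 C before 16 h compound treatment. Caspase-Glo 3/7 luminescence after 20 min; normalized to DMSO and 100 uM tamoxifen, AC50 from Hill fit.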

[4] = Cellular Toxicity (caspase-3) NIH 3T3 (AID 666);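 further: caspase signal read after 16 h compound exposure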
Procedure, shortened: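 Mouse NIH 3T3 fibroblasts (1000/well) treated 16 h at 37 C; caspase-3/7 activity measured by Caspase-Glo 3/7 luminescence after 20 min. Normalized to DMSO and 100 uM tamoxifen; AC50 from Hill fits.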

[5] = biological target: Cytochrome P450 3A4 (Homo sapiens) (UniProt P08684); assay: qHTS Assay for Inhibitors and Substrates of Cytochrome P450 3A4 (AID 884); further: nearly all actives have a fitted effect of over 50% in size; further: potency means the concentration at half of the fitted maximal effect
Sequence of Cytochrome P450 3A4 (Homo sapiens) (P08684 whole entry, looked up): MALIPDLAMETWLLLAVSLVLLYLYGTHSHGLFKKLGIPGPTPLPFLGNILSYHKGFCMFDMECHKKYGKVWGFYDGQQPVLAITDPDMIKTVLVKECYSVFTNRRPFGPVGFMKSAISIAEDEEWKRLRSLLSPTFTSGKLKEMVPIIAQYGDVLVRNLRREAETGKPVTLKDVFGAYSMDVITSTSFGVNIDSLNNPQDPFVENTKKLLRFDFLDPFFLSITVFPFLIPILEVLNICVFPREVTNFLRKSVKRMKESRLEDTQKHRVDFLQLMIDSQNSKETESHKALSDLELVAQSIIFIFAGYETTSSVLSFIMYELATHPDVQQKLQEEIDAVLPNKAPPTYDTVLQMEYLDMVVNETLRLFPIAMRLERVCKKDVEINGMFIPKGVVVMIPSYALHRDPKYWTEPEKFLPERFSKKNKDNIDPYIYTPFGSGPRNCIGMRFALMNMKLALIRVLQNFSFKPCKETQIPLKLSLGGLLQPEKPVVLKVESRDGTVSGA
Procedure, shortened: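 20 nM human CYP3A4 with 25 uM Luciferin-PPXE (at KM) in 200 mM KPO4, preincubated 10 min with compound; NADPH regeneration started a 60 min RT reaction. Luciferin detected by luminescence, normalized to 57 uM ketoconazole as full inhibition.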

[6] = MultiTox-Fluor Cytotoxicity Assay - LYMP1-002 - Dead Cells (AID 960); further: nearly all actives have a fitted effect of over 60% in size
Procedure, shortened: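 Human lymphoblastoid LYMP1-002 cells, 2500/well, treated 16 h at 37 C; dead-cell protease cleavage of bis-AAF-R110 read by fluorescence (485/520); normalized to DMSO and 15 uM tetraoctylammonium bromide; AC50 from Hill fit.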

[7] = Cell Viability - LYMP2-004 (AID 966); further: nearly all actives have a fitted effect of over 65% in size
Procedure, shortened: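 Lymphoblastoid LYMP2-004 cells, 2500 per well, were preincubated for 5 hr and then treated with compound for 24 h at 37 C in complete medium. Viability was read as cellular ATP by CellTiter-Glo luminescence, and AC50 values were taken from Hill fits to concentration-response data.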

[8] = Cell Viability - LYMP2-021 (AID 974);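 further: compound exposure lasts 24 hours at 37 °C; nearly all actives have a fitted effect of over 55% in size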
Procedure, shortened: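 Human lymphoblastoid LYMP2-021 cells, 2500/well in complete medium, treated 24 hours at 37 C. Intracellular ATP by CellTiter-Glo luminescence (30 min, RT); AC50 from Hill fits of concentration-response.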

[9] = Cell Viability - LYMP2-012 (AID 982);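 further: cellular ATP by luciferase luminescence where a drop means cytotoxicity; cells exposed to compound for one day before reading; nearly all actives have a fitted effect of over 55% in size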
[10] = Cell Viability - LYMP1-002 - Assay at 40 hr (AID 994); further: nearly all actives have a fitted effect of over 60% in size
Procedure, shortened: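 LYMP1-002 human lymphoblastoid cells (2500/well, complete medium) were treated with compounds for 40 hr at 37 C. Intracellular ATP was measured by CellTiter-Glo luminescence, and AC50 values came from Hill-equation fits of concentration-response data; tetraoctylammonium bromide was the positive control.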

[11] = qHTS assay for small molecule antagonists of retinoid X receptor alpha signaling (AID 588546; active means well fitted inhibition curve with a large enough effect in the signal ratio, with a control signal flat, not every such curve was filed as active; the % refers to the signal ratio;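 further: cells stimulated with 9-cis-retinoic acid as agonist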); conditions: HEK293T RXRa-UAS-bla, beta-lactamase ratio, antagonist mode; measured here: W530 green channel, cytotoxicity proxy
Procedure, shortened: (§1)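 Beta-lactamase reporter inhibition, read as CCF4 fluorescence ratio (ex 405, em 460/530 nm) after 2 h at RT. HEK293T UAS-bla cells, 2500/well, were stimulated with 9-cis-RA at 500 or 100 nM final alongside test compound for 18 h at 37 C.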

[12] = biological target: Retinoic acid receptor RXR-alpha (Homo sapiens) (UniProt P19793); assay: as above; conditions: HEK293T RXRa-UAS-bla, beta-lactamase ratio, antagonist mode
Sequence of Retinoic acid receptor RXR-alpha (Homo sapiens) (P19793 whole entry, looked up): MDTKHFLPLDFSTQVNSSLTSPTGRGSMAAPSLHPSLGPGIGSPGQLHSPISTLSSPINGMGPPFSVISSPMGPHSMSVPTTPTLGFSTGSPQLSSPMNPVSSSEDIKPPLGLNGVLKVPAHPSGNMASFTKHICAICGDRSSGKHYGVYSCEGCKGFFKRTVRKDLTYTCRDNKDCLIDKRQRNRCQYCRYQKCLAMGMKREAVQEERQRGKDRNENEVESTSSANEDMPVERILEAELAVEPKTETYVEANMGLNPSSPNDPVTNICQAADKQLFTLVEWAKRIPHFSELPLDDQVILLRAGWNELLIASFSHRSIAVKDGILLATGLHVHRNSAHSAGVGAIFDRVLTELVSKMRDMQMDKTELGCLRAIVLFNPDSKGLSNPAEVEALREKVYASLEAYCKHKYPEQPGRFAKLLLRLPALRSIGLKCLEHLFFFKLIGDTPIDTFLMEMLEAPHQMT
Procedure, shortened: as §1

[13] = biological target: Tumor necrosis factor (Homo sapiens) (UniProt P01375); assay: qHTS assay to identify small molecules that stimulate Tumor Necrosis Factor-alpha (TNF-alpha) secretion (AID 651757; active means well fitted curve in the direction sought with a large enough effect in the signal ratio; the % refers to the signal ratio)
Sequence of Tumor necrosis factor (Homo sapiens) (P01375 whole entry, looked up): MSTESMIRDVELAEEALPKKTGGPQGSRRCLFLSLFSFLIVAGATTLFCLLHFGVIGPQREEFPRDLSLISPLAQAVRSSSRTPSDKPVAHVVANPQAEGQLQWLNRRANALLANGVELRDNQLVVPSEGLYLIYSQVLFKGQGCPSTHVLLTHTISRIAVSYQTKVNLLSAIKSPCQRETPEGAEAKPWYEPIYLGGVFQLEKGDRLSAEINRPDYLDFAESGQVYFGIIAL
Procedure, shortened: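 THP-1 cells (3000/well) exposed to compounds 17 hrs at 37 C. Secreted TNF-alpha detected by HTRF with cryptate- and XL665-labeled anti-TNF-alpha antibodies after 3 hr at room temperature.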

[14] = biological target: Nuclear receptor ROR-gamma (Homo sapiens) (UniProt P51449); assay: qHTS assay for small molecule antagonists of the retinoid-related orphan receptor gamma (ROR-gamma) signaling pathway (AID 651802);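 further: luciferase reporter luminescence driven by ROR response element; nearly all actives have a fitted effect of over 60% in size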
Sequence of Nuclear receptor ROR-gamma (Homo sapiens) (P51449 whole entry, looked up): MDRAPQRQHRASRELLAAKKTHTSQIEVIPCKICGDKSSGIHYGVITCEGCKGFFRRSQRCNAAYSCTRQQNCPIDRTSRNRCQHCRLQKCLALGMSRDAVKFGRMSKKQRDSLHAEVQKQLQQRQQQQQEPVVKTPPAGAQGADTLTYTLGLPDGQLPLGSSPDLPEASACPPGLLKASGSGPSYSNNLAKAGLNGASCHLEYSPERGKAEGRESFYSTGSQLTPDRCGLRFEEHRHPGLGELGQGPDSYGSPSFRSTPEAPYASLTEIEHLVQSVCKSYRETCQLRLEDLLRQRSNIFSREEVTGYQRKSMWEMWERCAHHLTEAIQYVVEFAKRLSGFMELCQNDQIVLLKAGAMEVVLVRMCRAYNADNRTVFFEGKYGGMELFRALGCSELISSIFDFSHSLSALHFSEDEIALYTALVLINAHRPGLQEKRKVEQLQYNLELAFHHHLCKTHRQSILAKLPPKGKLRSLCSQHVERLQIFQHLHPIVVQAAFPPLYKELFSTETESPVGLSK
Procedure, shortened: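 CHO cells with TET-inducible ROR-gamma and RORE-luciferase reporter, dosed then doxycycline-induced. After 16 h at 37C, One-Glo luminescence read; decreased signal indicates antagonism.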

[15] = qHTS assay for small molecule agonists of the antioxidant response element (ARE) signaling pathway measured by Nrf2-dependant transcriptional activity (AID 720636; active means well fitted curve in the direction sought with a large enough effect in the repeat runs; an effect the other way counts as inactive or inconclusive;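 further: HepG2 cells with an ARE-driven luciferase reporter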)
Procedure, shortened: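 ONE-Glo luminescence, read 30 min after reagent addition at room temperature, reflected ARE reporter activity in HepG2 cells that had been incubated with compound for 16 hr at 37 C in 1% dialyzed FBS.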

[16] = qHTS assay for small molecule antagonists of the retinoid-related orphan receptor gamma (ROR-gamma) signaling pathway - cell viability counter screen (AID 720652; active means well fitted curve in the direction sought with a large enough effect in the repeat runs; an effect the other way counts as inactive or inconclusive;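 further: compound exposure lasted 16 hr before ATP read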)
Procedure, shortened: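 CHO cells carrying TET-inducible ROR and RORE-luciferase reporter, plated 5 hr, then dosed with compound plus doxycycline. After 16 hr at 37 C, viability read as intracellular ATP by CellTiter-Glo luminescence.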

[17] = qHTS assay for small molecule activators of the human pregnane X receptor (PXR) signaling pathway (AID 720659; call rule not given here)
[18] = biological target: Vitamin D3 receptor (Homo sapiens) (UniProt P11473); assay: qHTS assay for small molecule antagonists of vitamin D receptor signaling (AID 588541; calls by dose curve;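 further: receptor activated by calcitriol during compound treatment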)
Sequence of Vitamin D3 receptor (Homo sapiens) (P11473 whole entry, looked up): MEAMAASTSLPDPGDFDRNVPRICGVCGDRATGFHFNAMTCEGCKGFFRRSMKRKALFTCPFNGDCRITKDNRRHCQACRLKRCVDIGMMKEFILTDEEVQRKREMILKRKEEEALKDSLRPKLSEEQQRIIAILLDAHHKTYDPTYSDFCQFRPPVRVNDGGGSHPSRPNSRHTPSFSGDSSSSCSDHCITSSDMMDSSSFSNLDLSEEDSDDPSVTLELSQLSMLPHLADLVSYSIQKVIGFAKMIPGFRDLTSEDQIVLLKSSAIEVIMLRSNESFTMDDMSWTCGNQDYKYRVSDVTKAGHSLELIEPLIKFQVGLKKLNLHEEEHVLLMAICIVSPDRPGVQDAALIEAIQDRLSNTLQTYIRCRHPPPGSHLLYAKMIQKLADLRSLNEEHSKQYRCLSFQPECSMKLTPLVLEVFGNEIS
Procedure, shortened: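 VDR-UAS-bla HEK293T cells in 2% charcoal-stripped FBS were stimulated with 1-alpha,25-dihydroxyvitamin D3 (3 nM final) plus compound for 16 h at 37 C. The beta-lactamase CCF4 readout was normalized to 50 nM agonist and DMSO, and Hill fits gave IC50.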

[19] = biological target: Vitamin D3 receptor (Homo sapiens) (UniProt P11473); assay: qHTS assay for small molecule agonists of vitamin D receptor signaling (AID 588543; calls by dose curve)
Procedure, shortened: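 VDR-UAS-bla HEK293T cells, 2000/well, 2% charcoal-stripped FBS; compound titration 16 h at 37 C; CCF4 beta-lactamase ratio read. Normalized to 50 nM 1-alpha,25-dihydroxyvitamin D3 (100%) and DMSO; Hill fit gives EC50, efficacy.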

[20] = biological target: Thyroid hormone receptor beta (Homo sapiens) (UniProt P10828); assay: qHTS assay for small molecule agonists of thyroid hormone receptor beta signaling (AID 588545; calls by dose curve)
Sequence of Thyroid hormone receptor beta (Homo sapiens) (P10828 whole entry, looked up): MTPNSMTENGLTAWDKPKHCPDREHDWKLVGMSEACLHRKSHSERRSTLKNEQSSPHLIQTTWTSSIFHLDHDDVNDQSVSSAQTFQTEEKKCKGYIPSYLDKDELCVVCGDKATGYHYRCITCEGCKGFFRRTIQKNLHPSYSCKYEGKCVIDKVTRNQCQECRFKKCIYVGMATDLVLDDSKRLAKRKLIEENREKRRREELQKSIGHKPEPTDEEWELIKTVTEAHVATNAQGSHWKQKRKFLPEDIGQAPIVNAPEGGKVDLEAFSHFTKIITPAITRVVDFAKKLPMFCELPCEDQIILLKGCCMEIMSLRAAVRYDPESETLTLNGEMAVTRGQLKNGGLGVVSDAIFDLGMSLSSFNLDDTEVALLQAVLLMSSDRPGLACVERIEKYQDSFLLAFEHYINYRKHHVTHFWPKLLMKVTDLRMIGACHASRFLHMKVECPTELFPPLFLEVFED
Procedure, shortened: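 Agonist-mode beta-lactamase reporter assay, HEK 293 cells, 2% charcoal/dextran FBS; cells plated 4 hrs, compound 18 hrs at 37 C, CCF4 2 hrs RT. Normalized to 10 nM T3 (100%) and DMSO (0%); Hill fit gives EC50, efficacy.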

| Compound | Potency [1] | Potency [2] | outcome [3] | Potency [4] | Potency [5] | Potency [6] | Potency [7] | Potency [8] | Potency [9] | Potency [10] | max response [11] | max response [12] | outcome [13] | Potency [14] | Potency [15] | Potency [16] | outcome [17] | outcome [18] | outcome [19] | Potency [20] |
| --- | --- | --- | --- | --- | --- | --- | --- | --- | --- | --- | --- | --- | --- | --- | --- | --- | --- | --- | --- | --- |
| CCCCC#N | inactive | inactive | inactive | inactive | inactive | inactive | inactive | inactive | inactive | inactive | -4.26% | 11.5% (inactive) | inactive | inactive | inactive | inactive | inactive |  |  |  |
| C=CC(=O)OCCN(C)C | inactive | inactive | inactive | inactive | inactive | inactive | inactive |  | inactive | inactive | -6.38% | 5.11% (inactive) | inactive | inactive | inactive | inactive | inactive | inactive | inactive | inactive |
| CC1CC(=O)O1 (stereo not given) | inactive | inactive | inactive | inactive | inactive | inactive | inactive | inactive | inactive | inactive | -1.73% | 4.5% (inactive) | inactive | inactive | inactive | inactive | inactive | inactive | inactive | inactive |
| CCCCNC(=O)n1c(NC(=O)OC)nc2ccccc21 | inactive | 5.01 µM (active) | inactive | inactive | inactive |  | inactive | inactive | inactive |  | 3.99% | -15.6% (inactive) | inactive | inactive |  | inactive | inactive | inactive | inactive | inactive |
| CC(C)(Cl)Cl | inactive | inactive | inactive | inactive | inactive | inactive | inactive | inactive | inactive | inactive | -1.69% | 3.57% (inactive) | inactive |  | inactive | inactive | inactive | inactive | inactive | inactive |
| CC(C)(C)C(O)(CCc1ccc(Cl)cc1)Cn1cncn1 (stereo not given) | inactive | inactive | inactive | inactive | 0.501 µM (active) | inactive | inactive | inactive | inactive | inactive | 3% and 12.6% | -23.2% (inactive) and -32.6% (inactive) | inactive |  | inactive | inactive |  | inactive | inactive | inactive |
| CSSC | inactive | inactive | inactive | inactive | inactive | inactive | inactive | inactive | inactive | inactive | -12.8% | 7.08% (inactive) | inactive | inactive | inactive | inactive | inactive | inactive | inactive | inactive |
| Oc1cc(Cl)ccc1Cl | inactive | inactive | inactive | inactive |  | inactive | inactive | inactive | inactive | inactive | -4.84% and -5.75% | 8.9% (inactive) and 7.36% (inactive) | inactive | inactive | inactive | inactive | inactive | inactive | inactive | inactive |
| O=[N+]([O-])c1cc(Cl)c(Cl)cc1Cl | inactive | inactive | inactive | inactive | inactive | inactive | inactive | inactive |  | inactive | 2.5% | 7.08% (inactive) | inactive | inactive | inactive | inactive | inactive | inactive | inactive | inactive |
| ClP(Cl)(Cl)(Cl)Cl | inactive | inactive | inactive |  | inactive | inactive | inactive | inactive | inactive | inactive | 4.58% | -15.7% (inactive) | inactive | inactive | inactive | inactive | inactive | inactive | inactive | inactive |
| ClCCOCCCl | inactive | inactive | inactive | inactive | inactive |  | inactive |  | inactive | inactive | 8.9% | 4.16% (inactive) | inactive | inactive | inactive | inactive | inactive |  |  | inactive |
| C=CC(=O)OCC(CC)CCCC (stereo not given) | inactive | inactive | inactive | inactive | inactive | inactive | inactive | inactive | inactive | inactive | -0.0756% and 2.94% | 4.48% (inactive) and -16.9% (inactive) | inactive | inactive | inactive | inactive | inactive | inactive | inactive | inactive |
| Cc1ccc(N=C=O)cc1N=C=O | inactive | inactive | inactive | inactive | 15.8 µM (active) | inactive | inactive | inactive | inactive | inactive | 4.82% and -6.24% | 6.03% (inactive) and 0.743% (inactive) |  | inactive | inactive | inactive | inactive | inactive | inactive | inactive |
| BrCCc1ccccc1 | inactive | inactive | inactive | inactive | inactive | inactive | inactive | inactive | inactive | inactive | 2.46% | 9.1% (inactive) | inactive | inactive | inactive | inactive | inactive |  |  | inactive |
